Experimental data from PubChem BioAssay (NCATS).
Results filed as inconclusive are left out. Active and inactive are the calls of the source. Unless noted, calls come from the whole dose curve; as a rule, active = well fitted curve in the direction sought with a large enough effect; inconclusive = small, poorly fitted or top-dose-only effect, or another doubt; inactive = no such curve, though single readings can be large; an effect the other way counts as inactive or inconclusive.

What was measured:
[1] = molecular target: Lysosomal acid glucosylceramidase (Homo sapiens) (UniProt P04062); assay: Glucocerebrosidase-p2 (AID 348; in the data active = potency below about 10 µM; note: potency is the fitted concentration of half-maximal effect); settings: purified GBA, blue fluorogenic substrate, 40 min
Sequence of Lysosomal acid glucosylceramidase (Homo sapiens) (P04062 whole entry, looked up): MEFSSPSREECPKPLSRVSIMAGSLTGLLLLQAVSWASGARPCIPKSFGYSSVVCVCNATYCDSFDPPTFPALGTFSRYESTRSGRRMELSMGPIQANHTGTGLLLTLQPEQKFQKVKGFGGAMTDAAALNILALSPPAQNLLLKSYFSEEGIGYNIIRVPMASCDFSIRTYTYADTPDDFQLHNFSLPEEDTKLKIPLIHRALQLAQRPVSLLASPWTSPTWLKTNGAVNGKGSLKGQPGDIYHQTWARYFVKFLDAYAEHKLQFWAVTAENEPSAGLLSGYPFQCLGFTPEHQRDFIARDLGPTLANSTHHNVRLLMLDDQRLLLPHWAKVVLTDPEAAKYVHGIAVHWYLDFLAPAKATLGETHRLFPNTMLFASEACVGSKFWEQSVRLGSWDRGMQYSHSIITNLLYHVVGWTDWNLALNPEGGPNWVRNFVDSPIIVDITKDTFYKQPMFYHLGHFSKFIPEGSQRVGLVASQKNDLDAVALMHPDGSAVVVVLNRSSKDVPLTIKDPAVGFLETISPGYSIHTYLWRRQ
How it was run: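 Compounds titrated from 0.6 nM upwards against 0.2 nM enzyme in pH 5.9 citric acid/KH2PO4, taurocholate, tween-20; blue fluorogenic substrate 80 uM, 40 min room temperature, stopped and read Ex 365/Em 440 for AC50.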

[2] = AP1 Signaling Pathway (AID 357; active = well fitted curve in either direction with a large enough effect, not every such curve was filed as active;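 note: ME-180 reporter cells stimulated with EGF at its EC50 level; % is set by controls: 0 for no effect and ±100 for the full control effect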); settings: ME-180 AP-1-bla reporter, EGF-induced, beta-lactamase ratio, 5 h; at 7.69 µM (top of the series) unless noted
How it was run: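 A ratiometric CCF4 readout (405 nm excitation; 460 and 530 nm emission) quantified AP-1-driven beta-lactamase in ME-180 cells after 5 h with compound and EC50 EGF; AC50 values were derived for activators and inhibitors.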

[3] = molecular target: Cytochrome P450 1A2 (Homo sapiens) (UniProt P05177); assay: p450-cyp1a2 (AID 410; calls by dose curve; note: potency is the fitted concentration of half-maximal effect); settings: recombinant CYP1A2, luciferin-ME demethylation, luminescence; series mostly up to 57 µM
Sequence of Cytochrome P450 1A2 (Homo sapiens) (P05177 whole entry, looked up): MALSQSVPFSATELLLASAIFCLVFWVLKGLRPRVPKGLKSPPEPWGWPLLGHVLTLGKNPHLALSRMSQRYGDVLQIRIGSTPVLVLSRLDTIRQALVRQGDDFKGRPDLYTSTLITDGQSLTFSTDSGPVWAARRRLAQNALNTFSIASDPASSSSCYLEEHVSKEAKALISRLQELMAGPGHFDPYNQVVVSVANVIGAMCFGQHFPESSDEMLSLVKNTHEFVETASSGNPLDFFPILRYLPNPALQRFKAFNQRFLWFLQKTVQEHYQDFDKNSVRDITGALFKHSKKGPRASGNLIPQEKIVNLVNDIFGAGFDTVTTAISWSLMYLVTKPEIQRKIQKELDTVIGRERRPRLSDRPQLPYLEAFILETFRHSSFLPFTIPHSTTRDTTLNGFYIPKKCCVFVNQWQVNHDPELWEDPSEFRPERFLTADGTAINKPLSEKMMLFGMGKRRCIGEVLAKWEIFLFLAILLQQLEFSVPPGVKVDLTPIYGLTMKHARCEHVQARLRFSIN
How it was run: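 Luminescent readout of luciferin formed from Luciferin-ME by human CYP1A2; data normalized against complete inhibition by 57 uM furafylline. Enzyme 20nM, substrate 100uM at Km, 100mM KPO4 buffer, 60 min reaction at room temperature.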

[4] = NFAT Signaling Pathway (AID 444; active = well fitted curve in either direction with a large enough effect, not every such curve was filed as active;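 note: carbachol stimulus at about its EC50 of 1 µM final; % is set by controls: 0 for no effect and ±100 for the full control effect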); settings: Jurkat NFAT-bla M1, carbachol, beta-lactamase ratio, 5 h; at 7.69 µM (top of the series) unless noted
How it was run: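 Jurkat cells carrying an NFAT-driven β-lactamase reporter and co-transfected muscarinic M1 receptor were treated with compound plus carbachol (1 uM final, an EC50 level) for 5 h at 37 °C. CCF4 loading followed for 1 h at RT; 460/530 nm ratio gave %activity.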

[5] = Stat Signaling Pathway (AID 446; active = well fitted curve in either direction with a large enough effect, not every such curve was filed as active;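 note: ME-180 cervical cancer cells given 40 pM IL-6 alongside compound; SIE-controlled beta-lactamase reporter measured as 460/530 nm FRET emission ratio; % is set by controls: 0 for no effect and ±100 for the full control effect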); settings: ME-180 SIE beta-lactamase reporter, IL-6 stimulated, 5 h; at 7.69 µM (top of the series) unless noted
How it was run: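 ME-180 SIE-bla cells; overnight plating; cpd + IL-6 40 pM, 5 h, 37 C; LiveBLAzer 2.5 h RT; 460/530 nm emission ratio. Normalized to 300 pM IL-6 and 125 nM JAK inhibitor controls.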

[6] = molecular target: Glucocorticoid receptor (Homo sapiens) (UniProt P04150); assay: GR-GFP Redistribution (AID 450;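 active = compounds whose dose series gives a full or clear partial fitted curve of increased nuclear translocation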; note: potency is the fitted concentration of half-maximal effect); settings: U2OS GR-GFP nuclear translocation, laser cytometry, 2 h
Sequence of Glucocorticoid receptor (Homo sapiens) (P04150 whole entry, looked up, the tested form may be a part): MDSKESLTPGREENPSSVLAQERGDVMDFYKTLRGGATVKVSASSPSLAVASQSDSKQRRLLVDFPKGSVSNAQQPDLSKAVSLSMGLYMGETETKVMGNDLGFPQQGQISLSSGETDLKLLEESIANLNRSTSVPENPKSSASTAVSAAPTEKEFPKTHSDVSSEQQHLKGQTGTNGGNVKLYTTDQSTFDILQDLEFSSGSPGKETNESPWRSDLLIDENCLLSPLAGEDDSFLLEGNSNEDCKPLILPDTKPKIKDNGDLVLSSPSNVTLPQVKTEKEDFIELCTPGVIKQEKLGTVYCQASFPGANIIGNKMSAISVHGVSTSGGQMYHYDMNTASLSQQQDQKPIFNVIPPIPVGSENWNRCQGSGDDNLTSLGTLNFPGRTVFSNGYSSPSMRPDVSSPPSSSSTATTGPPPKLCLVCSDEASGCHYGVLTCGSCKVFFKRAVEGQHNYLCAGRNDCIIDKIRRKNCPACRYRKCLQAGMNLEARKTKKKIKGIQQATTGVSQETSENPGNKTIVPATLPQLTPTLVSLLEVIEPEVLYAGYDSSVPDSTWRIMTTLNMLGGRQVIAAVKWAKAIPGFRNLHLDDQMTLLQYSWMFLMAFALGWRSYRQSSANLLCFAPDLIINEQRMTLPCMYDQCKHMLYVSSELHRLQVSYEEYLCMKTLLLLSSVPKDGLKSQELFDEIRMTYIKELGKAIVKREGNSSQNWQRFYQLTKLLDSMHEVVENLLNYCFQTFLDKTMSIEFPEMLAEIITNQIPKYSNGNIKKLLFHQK

[7] = molecular target: Glucocorticoid receptor (Homo sapiens) (UniProt P04150); assay: GR-EFC Redistribution (AID 451; calls by dose curve; note: potency is the fitted concentration of half-maximal effect); settings: CHO-K1 GR-EFC translocation, beta-gal luminescence, 2 h
How it was run: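 CHO-K1 cells stably expressing nuclear-localized β-gal enzyme acceptor and GR fused C-terminally to the enzyme donor fragment; ligand-driven nuclear translocation restores β-gal by complementation. Compounds titrated up to 46 uM final, 2 h at 37 °C; luminescence read.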

[8] = molecular target: Mitogen-activated protein kinase 10 (Mus musculus) (UniProt Q61831); assay: JNK3 AlphaScreen Assay (AID 530; active = well fitted curve in either direction with a large enough effect, not every such curve was filed as active;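 note: kinase came from lysate of stimulated human HepG2 cells; signal reports phosphorylation of biotinylated GST-cJun 1-79 at Ser73 with 10 µM ATP; % is set by controls: 0 for no effect and ±100 for the full control effect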); settings: JNK3 lysate, c-Jun phosphorylation; series mostly up to 57.1 µM
How it was run: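 Inhibitors reduce antibody binding to phosphorylated biotin-cJun, lowering AlphaScreen luminescence. Lysates from HepG2 cells pre-activated by IL-1beta plus TNF-alpha supplied JNK3; compounds were titrated.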

[9] = molecular target: Cytochrome P450 3A4 (Homo sapiens) (UniProt P08684); assay: qHTS Assay for Inhibitors and Substrates of Cytochrome P450 3A4 (AID 884); settings: recombinant CYP3A4, Luciferin-PPXE luminescence; series mostly up to 57.1 µM; note: nearly all actives have a fitted effect of over 50% in size; note: potency is the fitted concentration of half-maximal effect
Sequence of Cytochrome P450 3A4 (Homo sapiens) (P08684 whole entry, looked up): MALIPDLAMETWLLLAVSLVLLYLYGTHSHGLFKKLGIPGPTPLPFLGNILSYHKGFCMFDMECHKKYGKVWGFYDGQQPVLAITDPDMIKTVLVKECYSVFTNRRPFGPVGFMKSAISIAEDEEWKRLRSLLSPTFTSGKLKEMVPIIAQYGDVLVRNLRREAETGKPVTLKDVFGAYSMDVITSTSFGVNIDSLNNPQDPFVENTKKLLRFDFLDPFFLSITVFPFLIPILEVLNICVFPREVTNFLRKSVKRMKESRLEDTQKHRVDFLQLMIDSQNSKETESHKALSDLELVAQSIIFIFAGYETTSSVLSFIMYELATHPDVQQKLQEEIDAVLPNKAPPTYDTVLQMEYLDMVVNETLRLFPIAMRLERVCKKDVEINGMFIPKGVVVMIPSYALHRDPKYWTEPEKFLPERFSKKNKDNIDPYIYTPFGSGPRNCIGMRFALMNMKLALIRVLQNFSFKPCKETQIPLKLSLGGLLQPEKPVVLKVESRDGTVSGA
How it was run: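 20 nM human CYP3A4 with 25 uM Luciferin-PPXE (at KM) in 200 mM KPO4, preincubated 10 min with compound; NADPH regeneration started a 60 min RT reaction. Luciferin detected by luminescence, normalized to 57 uM ketoconazole as full inhibition.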

[10] = molecular target: Cytochrome P450 2C19 (Homo sapiens) (UniProt P33261); assay: qHTS Assay for Inhibitors and Substrates of Cytochrome P450 2C19 (AID 899); settings: recombinant CYP2C19, luciferin-H EGE luminescence; series mostly up to 57.1 µM; note: nearly all actives have a fitted effect of over 60% in size; note: potency is the fitted concentration of half-maximal effect
Sequence of Cytochrome P450 2C19 (Homo sapiens) (P33261 whole entry, looked up): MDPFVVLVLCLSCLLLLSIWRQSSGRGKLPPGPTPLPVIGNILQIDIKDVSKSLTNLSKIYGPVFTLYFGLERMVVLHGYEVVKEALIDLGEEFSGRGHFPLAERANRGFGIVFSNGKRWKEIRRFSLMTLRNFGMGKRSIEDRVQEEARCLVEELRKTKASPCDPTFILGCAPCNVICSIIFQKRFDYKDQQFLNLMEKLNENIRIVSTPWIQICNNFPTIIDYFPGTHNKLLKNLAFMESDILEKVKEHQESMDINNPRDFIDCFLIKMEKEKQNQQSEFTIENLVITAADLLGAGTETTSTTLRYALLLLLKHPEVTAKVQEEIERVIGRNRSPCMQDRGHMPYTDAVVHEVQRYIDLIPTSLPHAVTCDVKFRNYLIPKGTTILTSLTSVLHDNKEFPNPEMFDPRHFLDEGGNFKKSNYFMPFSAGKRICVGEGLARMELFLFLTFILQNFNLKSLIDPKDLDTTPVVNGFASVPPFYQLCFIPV
How it was run: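 In 50mM KPO4, the reaction held 5nM enzyme and KM-level (10uM) Luciferin-H EGE; it ran 60 min at 37C after NADPH regeneration and a 10 min compound preincubation. Luminescence values were scaled to 57uM ketoconazole as complete inhibition.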

[11] = qHTS Assay for Lipid Storage Modulators (AID 1519; calls by dose curve); settings: Drosophila S3 cells, BODIPY lipid droplet/cell ratio, laser cytometry, cells loaded with oleic acid; for activity change, negative = inhibition: at 57.5 µM (top of the series)
How it was run: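 Cells seeded at 5,000 per well were treated with compounds over a concentration series and loaded with oleic acid (400 uM, as added). Lipid droplet fluorescence (488 nm excitation, 500-530 nm channel) was read by laser-scanning cytometry and normalized to 20 uM Triacsin C.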

[12] = molecular target: Dual specificity protein kinase CLK4 (Homo sapiens) (UniProt Q9HAZ1); assay: qHTS Assay for Inhibitors of CDC-like Kinase 4 (Kinase-Glo Assay) (AID 1770); settings: recombinant Clk4, Kinase-Glo ATP depletion luminescence; series mostly up to 66.7 µM; note: nearly all actives have a fitted effect of over 65% in size; note: potency is the fitted concentration of half-maximal effect
Sequence of Dual specificity protein kinase CLK4 (Homo sapiens) (Q9HAZ1 whole entry, looked up): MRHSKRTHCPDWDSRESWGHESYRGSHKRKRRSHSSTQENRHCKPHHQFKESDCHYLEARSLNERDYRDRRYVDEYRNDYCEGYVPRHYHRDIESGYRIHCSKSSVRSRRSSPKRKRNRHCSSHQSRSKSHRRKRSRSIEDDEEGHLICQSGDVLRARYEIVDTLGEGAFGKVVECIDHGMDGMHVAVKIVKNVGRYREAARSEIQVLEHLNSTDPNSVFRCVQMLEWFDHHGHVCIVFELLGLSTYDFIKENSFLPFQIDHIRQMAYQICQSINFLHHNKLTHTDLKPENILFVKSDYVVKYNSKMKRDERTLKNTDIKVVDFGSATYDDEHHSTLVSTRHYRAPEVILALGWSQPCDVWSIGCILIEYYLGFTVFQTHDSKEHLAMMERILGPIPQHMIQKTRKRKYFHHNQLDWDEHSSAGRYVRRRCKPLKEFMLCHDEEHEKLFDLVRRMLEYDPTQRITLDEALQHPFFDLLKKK
How it was run: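 Recombinant human Clk4 (25 nM) phosphorylated RS repeat peptide (100 uM) with 1 uM ATP in Tris pH 7.5/MgCl2/EGTA/DTT/Triton buffer for 4.5 h at room temperature. Residual ATP was quantified by Kinase-Glo luciferase luminescence.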

[13] = molecular target: Dual specificity protein kinase CLK4 (Homo sapiens) (UniProt Q9HAZ1); assay: qHTS Assay for Inhibitors of CDC-like Kinase 4 (ADP-FP Assay) (AID 1795); settings: Transcreener ADP fluorescence polarization; series mostly up to 50 µM; note: nearly all actives have a fitted effect of over 60% in size; note: potency is the fitted concentration of half-maximal effect
How it was run: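 Recombinant human Clk4 (6.25 nM) phosphorylated RS repeat peptide (100 uM) with 1 uM ATP in Tris pH 7.5/MgCl2/EGTA/DTT/Triton buffer for one hour. ADP was quantified by Transcreener competitive fluorescence polarization against an ADP calibration curve.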

[14] = molecular target: Ubiquitin carboxyl-terminal hydrolase 1 (Homo sapiens) (UniProt O94782); assay: Inhibitors of USP1/UAF1: Pilot qHTS (AID 504865); settings: purified USP1/UAF1, Ub-rhodamine cleavage fluorescence; series mostly up to 54.9 µM;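 note: rhodamine fluorescence freed from ubiquitin-rhodamine substrate followed over time; top concentration of the series differs between compounds; % is set by controls: 0 for no effect and ±100 for the full control effect; nearly all actives have a fitted effect of over 35% in size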
Sequence of Ubiquitin carboxyl-terminal hydrolase 1 (Homo sapiens) (O94782 whole entry, looked up): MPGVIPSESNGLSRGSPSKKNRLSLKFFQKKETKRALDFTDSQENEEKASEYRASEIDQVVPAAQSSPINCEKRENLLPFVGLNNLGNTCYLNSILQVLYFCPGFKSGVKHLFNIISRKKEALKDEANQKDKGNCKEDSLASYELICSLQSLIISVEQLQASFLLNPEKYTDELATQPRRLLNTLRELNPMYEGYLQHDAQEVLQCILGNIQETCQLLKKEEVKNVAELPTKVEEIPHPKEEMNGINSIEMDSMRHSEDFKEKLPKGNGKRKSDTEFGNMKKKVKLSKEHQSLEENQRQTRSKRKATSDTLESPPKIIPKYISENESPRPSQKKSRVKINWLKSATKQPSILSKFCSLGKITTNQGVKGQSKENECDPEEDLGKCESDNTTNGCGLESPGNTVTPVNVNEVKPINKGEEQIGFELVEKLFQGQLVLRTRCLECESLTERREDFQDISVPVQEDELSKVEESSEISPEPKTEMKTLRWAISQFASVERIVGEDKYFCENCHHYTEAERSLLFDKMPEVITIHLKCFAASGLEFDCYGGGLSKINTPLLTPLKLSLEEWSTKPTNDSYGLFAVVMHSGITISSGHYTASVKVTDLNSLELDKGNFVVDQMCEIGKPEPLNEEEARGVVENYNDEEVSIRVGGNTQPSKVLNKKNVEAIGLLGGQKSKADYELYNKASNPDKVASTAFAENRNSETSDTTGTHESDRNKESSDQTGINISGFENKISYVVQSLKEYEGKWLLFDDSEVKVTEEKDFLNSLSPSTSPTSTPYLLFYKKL
How it was run: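 USP1/UAF1 complex (1nM) preincubated with compound 15 min at room temperature, then Ub-Rho substrate (150nM final) added. Fluorescence read kinetically at 480/540 nm, 6 reads every 60 seconds. Buffer: 50mM HEPES pH 7.8, 0.5mM EDTA, 0.1 mg/ml BSA, 1mM TCEP, 0.01% Tween-20.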

[15] = Primary qHTS for small molecule stabilizers of the endoplasmic reticulum resident proteome: Secreted ER Calcium Modulated Protein (SERCaMP) assay (AID 1508630); settings: SH-SY5Y GLuc-SERCaMP (Gaussia luciferase released on ER calcium loss) secretion, thapsigargin, luminescence; series mostly up to 38.4 µM; note: % is set by controls: 0 for no effect and ±100 for the full control effect
How it was run: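 GLuc-SERCaMP-expressing SH-SY5Y cells, pretreated 16 h with compound, are challenged with thapsigargin to empty ER calcium stores; after 4 h, coelenterazine is added directly to the medium and luminescence is imaged.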

[16] = molecular target: 3',5'-cyclic-AMP phosphodiesterase 4B (Homo sapiens) (UniProt Q07343); assay: qHTS Assay for Inhibitors of PDE-IV (AID 607; active = well fitted activation curve with a large enough effect in the main read-out, with a control signal flat, not every such curve was filed as active; note: % of control where 0% means no effect); settings: HEK293 ACTOne CNG channel cells, membrane potential fluorescence; series mostly up to 22.9 µM
Sequence of 3',5'-cyclic-AMP phosphodiesterase 4B (Homo sapiens) (Q07343 whole entry, looked up): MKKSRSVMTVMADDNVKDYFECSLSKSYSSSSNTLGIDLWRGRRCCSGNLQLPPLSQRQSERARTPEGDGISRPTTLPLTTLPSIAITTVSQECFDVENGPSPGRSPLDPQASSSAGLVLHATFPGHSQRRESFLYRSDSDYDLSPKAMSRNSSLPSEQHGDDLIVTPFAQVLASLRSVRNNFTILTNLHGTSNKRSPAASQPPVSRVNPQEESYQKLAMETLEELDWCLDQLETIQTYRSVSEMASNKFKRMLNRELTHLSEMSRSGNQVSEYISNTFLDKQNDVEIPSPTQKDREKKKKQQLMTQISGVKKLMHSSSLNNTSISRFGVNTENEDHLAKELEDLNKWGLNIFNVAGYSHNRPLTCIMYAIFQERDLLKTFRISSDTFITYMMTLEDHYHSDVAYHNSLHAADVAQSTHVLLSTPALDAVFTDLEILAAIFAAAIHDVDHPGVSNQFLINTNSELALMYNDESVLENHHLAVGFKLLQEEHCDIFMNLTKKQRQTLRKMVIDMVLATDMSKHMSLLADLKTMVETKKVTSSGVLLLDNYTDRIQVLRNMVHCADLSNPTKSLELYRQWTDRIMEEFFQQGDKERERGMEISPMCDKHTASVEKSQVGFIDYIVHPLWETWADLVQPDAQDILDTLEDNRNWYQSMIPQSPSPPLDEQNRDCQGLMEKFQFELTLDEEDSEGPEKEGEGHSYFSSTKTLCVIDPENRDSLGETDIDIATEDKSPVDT
How it was run: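 ACTOne HEK293 cells carry a modified cAMP-gated CNG channel and express endogenous PDE4; plated 1000 cells/well, compounds up to 22.9 uM final. Membrane-potential dye fluorescence (ex 535/em 590) was read; parental cells received 10 uM forskolin + 100 uM RO 20-1724.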

[17] = molecular target: Cytochrome P450 3A4 (Homo sapiens) (UniProt P08684); assay: qHTS Assay for Activators of Cytochrome P450 3A4 (AID 885); settings: recombinant CYP3A4, Luciferin-PPXE luminescence, 60 min; series mostly up to 57.1 µM; note: nearly all actives have a fitted effect of over 65% in size
How it was run: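 20nM CYP3A4 + 25uM Luciferin-PPXE (=KM), 200mM KPO4; cpd 10 min RT; NADPH regen, 60 min RT; stop w/ detection buffer, 20 min; luminescence. Normalized to 57 uM ketoconazole.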

[18] = qHTS Assay for Identification of Small Molecule Agonists for Hypoxia Response Element Signaling Pathway (AID 914; active = well fitted activation curve with a large enough effect in the signal ratio, with a control signal flat, not every such curve was filed as active; the % refers to the signal ratio; note: potency is the fitted concentration of half-maximal effect); settings: ME-180 (cervical carcinoma) HRE-bla reporter, beta-lactamase ratio, CoCl2, 17 h; activation: stronger effect = higher value
How it was run: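 HRE-bla ME-180 assay for agonist-like enhancement of an EC50 CoCl2 stimulus: 17 h at 37 degrees Celsius, CCF4 for 2.5 h, ratiometric 460/530 nm signal converted to %Activity and fitted to AC50.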

[19] = molecular target: Dual specificity protein kinase CLK4 (Homo sapiens) (UniProt Q9HAZ1); assay: qHTS Assay for Inhibitors of CDC-like Kinase 4 (ADP-Glo Assay) (AID 1771); settings: recombinant CLK4, ADP-Glo luminescence; series mostly up to 80 µM; note: potency is the fitted concentration of half-maximal effect; nearly all actives have a fitted effect of over 70% in size
How it was run: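 Luminescence from ADP-Glo reports ADP produced by 25 nM Clk4 acting on 100 uM RS repeat peptide with 1 uM ATP over 1 hr at room temperature; residual ATP is depleted before ADP is converted to ATP for detection.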

[20] = measured here: cell count channel max response
[21] = measured here: lipid channel max response

Cc1ccccc1-c1cc(Nc2ccccc2)ncn1
31.4%: max response [11, 21]
30.6%: max response [11, 20]
active: Potency [3] 3.98 µM | Potency [10] 3.16 µM
inactive: Potency [1] > 11.4 µM | activity change, negative = inhibition [2] -4.93% | activity change, negative = inhibition [4] 1.39% | activity, negative = inhibition [5] 4.11% | Potency [6] > 46 µM | Potency [7] > 46 µM | outcome [8] | Potency [9] | activity change, negative = inhibition [11] 4.64% | Potency [12] | Potency [13] | Potency [14] | Potency [15]

Cc1noc(C)c1-c1cc(NCc2cccs2)ncn1
20.5%: max response [11, 20]
27.7%: max response [11, 21]
inactive: Potency [1] > 11.4 µM | activity change, negative = inhibition [2] 17% | activity change, negative = inhibition [4] -7.58% | activity, negative = inhibition [5] 7.7% | Potency [6] > 46 µM | Potency [7] > 46 µM | outcome [8] | Potency [16] | Potency [17] | Potency [10] | activity change, negative = inhibition [11] 5.54% | Potency [14] | Potency [15]
active: Potency [3] 0.794 µM | Potency [12] 11.2 µM | Potency [13] 14.1 µM

N#Cc1cccc(-c2nc3cnc(N4CCOCC4)nc3n(C3CC3)c2=O)c1
17.6%: max response [11, 20]
13.2%: max response [11, 21]
inactive: Potency [6] > 9.22 µM | Potency [7] > 46 µM | outcome [8] | Potency [16] | Potency [17] | activity change, negative = inhibition [11] -2.2% | Potency [12] | Potency [13] | Potency [14] | Potency [15]
active: Potency [3] 2.51 µM | Potency [18] 3.16 µM

COCCNc1cc(-c2c(C)noc2C)ncn1
inactive: Potency [1] > 11.4 µM | activity change, negative = inhibition [2] -3.45% | activity change, negative = inhibition [4] 3.73% | activity, negative = inhibition [5] 0.472% | Potency [6] > 46 µM | Potency [7] > 46 µM | outcome [8] | Potency [16] | activity change, negative = inhibition [11] 8.14% | Potency [13] | Potency [14] | Potency [15]
13%: max response [11, 20]
active: Potency [3] 10 µM
22.2%: max response [11, 21]

CCNc1ncc2nc(-c3cc(F)cc(F)c3)c(=O)n(C)c2n1
-3.55%: max response [11, 21]
active: Potency [3] 2 µM | Potency [18] 3.16 µM
-4.13%: max response [11, 20]
inactive: Potency [1] > 11.4 µM | Potency [6] > 9.22 µM | outcome [8] | activity change, negative = inhibition [11] -1.81% | Potency [12] | Potency [13] | Potency [14] | Potency [15]

COc1cccc(Nc2ncc3nc(C)c(=O)n(CCc4ccccc4)c3n2)c1
-10.5%: max response [11, 20]
inactive: Potency [1] > 11.4 µM | activity change, negative = inhibition [2] -17.7% | activity change, negative = inhibition [4] 3.56% | activity, negative = inhibition [5] -6.89% | Potency [6] > 9.22 µM | Potency [7] > 46 µM | outcome [8] | Potency [17] | activity change, negative = inhibition [11] -2.06% | Potency [14] | Potency [15]
active: Potency [3] 5.01 µM | Potency [9] 7.94 µM | Potency [19] 7.08 µM
-13.8%: max response [11, 21]
